# Measured values published in PubChem BioAssay (NCI).
# This is part of a sample that, as a whole, favours compounds with a hit. Of some 79,000 tested, about 15% had one in any assay. A number with no mark means an inactive call. Calls of active or inactive are those of the source. Cut-off read from the data, not from the text of the source: active = growth inhibition above about 70%; inactive = the rest.
# Assays:
# [1] = NCI Yeast Anticancer Drug Screen. Data for the rad52 strain (AID 147);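 note: 0% = growth of vehicle-treated control cultures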; details: S. cerevisiae rad52 mutant growth inhibition, active compounds read high
# How it was run: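 Read-out: growth inhibition versus vehicle-treated controls. Cells were a DNA repair-deficient yeast strain treated with compounds.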
# [2] = NCI Yeast Anticancer Drug Screen. Data for the wt1 strain (AID 149);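 note: 0% = growth of vehicle-treated wt1 cultures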; details: S. cerevisiae wt1 strain (SPY 50644) growth inhibition, active compounds read high
# How it was run: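 Each compound is tested on wt1 yeast and the loss of growth versus vehicle gives the inhibition value.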
# [3] = NCI Yeast Anticancer Drug Screen. Data for the rad50EPP+ strain (AID 151);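 note: 0% = growth of vehicle-treated control cultures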; details: S. cerevisiae rad50 mutant strain, active compounds read high
# How it was run: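 Growth inhibition read against vehicle controls in rad50EPP+ yeast, a strain altered in DNA damage repair, after compound exposure.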
# [4] = NCI Yeast Anticancer Drug Screen. Data for the mgt1 strain (AID 153); details: S. cerevisiae mgt1 mutant growth inhibition, active compounds read high
# How it was run: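 mgt1 yeast grown with test compound; read-out is growth inhibition versus vehicle-treated cultures.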
# [5] = NCI Yeast Anticancer Drug Screen. Data for the rad50 strain (AID 155);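 note: 0% = growth of vehicle-only cultures of the same strain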; details: S. cerevisiae rad50 strain growth inhibition, active compounds read high
# How it was run: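 Vehicle-treated cultures provide the reference for the growth inhibition reported for compound-exposed, repair-deficient yeast.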
# [6] = NCI Yeast Anticancer Drug Screen. Data for the mec2-1 strain (AID 157); details: S. cerevisiae mec2-1 strain, active compounds read high
# How it was run: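 Yeast mec2-1 mutant treated with compound. Readout: growth inhibition vs vehicle controls.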
# [7] = NCI Yeast Anticancer Drug Screen. Data for the rad14 strain (AID 159);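 note: 0% = growth of vehicle-treated control cultures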; details: S. cerevisiae rad14 strain growth inhibition, active compounds read high
# How it was run: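 Inhibition of growth is reported for a repair-deficient yeast mutant following compound treatment, calculated relative to cultures that received vehicle.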
# [8] = NCI Yeast Anticancer Drug Screen. Data for the sgs1 mgt1 strain (AID 161);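 note: 0% = growth of cultures given vehicle only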; details: S. cerevisiae sgs1 mgt1 strain, active compounds read high
# How it was run: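 Test agents were incubated with a DNA-repair-mutant yeast strain. Growth was then read and compared against vehicle-treated controls.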
# [9] = NCI Yeast Anticancer Drug Screen. Data for the CLN2oe strain (AID 163);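 note: 0% = growth of vehicle-only control cultures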; details: S. cerevisiae CLN2oe strain, active compounds read high
# How it was run: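 Read-out: yeast growth inhibition, expressed relative to vehicle-only controls. The strain bears an engineered cell-cycle alteration.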
# [10] = NCI Yeast Anticancer Drug Screen. Data for the bub3 strain (AID 167); details: S. cerevisiae bub3 mutant strain, active compounds read high
# How it was run: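 Mutant yeast screening strain plus compound; vehicle-treated cultures serve as the 0% inhibition reference.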
# [11] = NCI Yeast Anticancer Drug Screen. Data for the wt2 strain (AID 169); details: S. cerevisiae wt2 strain growth inhibition, active compounds read high
# How it was run: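 Read-out: growth inhibition versus vehicle-treated control cultures after compound exposure of the yeast strain.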
# [12] = NCI Yeast Anticancer Drug Screen. Data for the mlh1 strain (AID 171);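 note: 0% = growth of vehicle-treated control cultures of the same strain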; details: S. cerevisiae mlh1 strain growth inhibition, active compounds read high
# How it was run: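 Read-out: growth inhibition versus vehicle controls. Strain: engineered yeast with a defined DNA repair or cell cycle defect, compound-treated.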
# [13] = NCI Yeast Anticancer Drug Screen. Data for the sgs1 strain (AID 173);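 note: 0% = growth of vehicle-only control cultures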; details: S. cerevisiae sgs1 mutant, active compounds read high
# How it was run: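 Read-out: yeast growth inhibition relative to vehicle controls, following compound exposure of a strain with a defined DNA repair/cell cycle alteration.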
# [14] = NCI Yeast Anticancer Drug Screen. Data for the mlh1 rad18 strain (AID 175); details: S. cerevisiae mlh1 rad18 strain growth inhibition, active compounds read high
# How it was run: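 Yeast w/ defined DNA-repair lesions; compound exposure; growth vs vehicle controls → % inhibition.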
# [15] = NCI Yeast Anticancer Drug Screen. Data for the rad18 strain (AID 177); details: S. cerevisiae rad18 mutant growth inhibition, active compounds read high
# How it was run: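 Readout: growth inhibition vs vehicle controls. Cells: genetically altered yeast strain, DNA repair defect.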
# [16] = at 5.0 µM (retest, dose inferred, filed as 0.5)
# [17] = at 50.0 µM (retest, dose inferred, filed as 5.0)
smiles,measurement,setting,value
CC(CC/C(=N/O)c1ccccc1)(CC/C(=N\O)c1ccccc1)[N+](=O)[O-] (stereo not given),growth inhibition,[1]; at 1.2 µM,1%
same,growth inhibition,[1]; at 3.7 µM,2%
same,growth inhibition,[1]; at 11.0 µM,-4%
same,growth inhibition,[1]; at 33.0 µM,4%
same,growth inhibition,[1]; at 100.0 µM,74% (active)
same,growth inhibition,[2]; at 1.2 µM,-1%
same,growth inhibition,[2]; at 3.7 µM,-5%
same,growth inhibition,[2]; at 11.0 µM,-7%
same,growth inhibition,[2]; at 33.0 µM,0%
same,growth inhibition,[2]; at 100.0 µM,26%
same,growth inhibition,[3]; at 1.2 µM,-3%
same,growth inhibition,[3]; at 3.7 µM,2%
same,growth inhibition,[3]; at 11.0 µM,-1%
same,growth inhibition,[3]; at 33.0 µM,2%
same,growth inhibition,[3]; at 100.0 µM,0%
same,growth inhibition,[4]; at 1.2 µM,-5%
same,growth inhibition,[4]; at 3.7 µM,-3%
same,growth inhibition,[4]; at 11.0 µM,-4%
same,growth inhibition,[4]; at 33.0 µM,-5%
same,growth inhibition,[4]; at 100.0 µM,57%
same,growth inhibition,[5]; at 1.2 µM,5%
same,growth inhibition,[5]; at 3.7 µM,3%
same,growth inhibition,[5]; [16],4%
same,growth inhibition,[5]; at 11.0 µM,-1%
same,growth inhibition,[5]; at 33.0 µM,4%
same,growth inhibition,[5]; [17],66%
same,growth inhibition,[5]; at 50.0 µM,11.4%
same,growth inhibition,[5]; at 100.0 µM,74% (active)
same,growth inhibition,[6]; at 1.2 µM,-3%
same,growth inhibition,[6]; at 3.7 µM,-3%
same,growth inhibition,[6]; [16],-11%
same,growth inhibition,[6]; at 11.0 µM,-5%
same,growth inhibition,[6]; at 33.0 µM,-5%
same,growth inhibition,[6]; [17],21%
same,growth inhibition,[6]; at 50.0 µM,96.5% (active)
same,growth inhibition,[6]; at 100.0 µM,56%
same,growth inhibition,[7]; at 1.2 µM,-2%
same,growth inhibition,[7]; at 3.7 µM,1%
same,growth inhibition,[7]; at 11.0 µM,-5%
same,growth inhibition,[7]; at 33.0 µM,-3%
same,growth inhibition,[7]; at 100.0 µM,65%
same,growth inhibition,[8]; [16],0%
same,growth inhibition,[8]; [17],53%
same,growth inhibition,[8]; at 50.0 µM,37%
same,growth inhibition,[9]; at 1.2 µM,-7%
same,growth inhibition,[9]; at 3.7 µM,-11%
same,growth inhibition,[9]; at 11.0 µM,-13%
same,growth inhibition,[9]; at 33.0 µM,-12%
same,growth inhibition,[9]; at 100.0 µM,71% (active)
same,growth inhibition,[10]; at 1.2 µM,-6%
same,growth inhibition,[10]; at 3.7 µM,-5%
same,growth inhibition,[10]; [16],8%
same,growth inhibition,[10]; at 11.0 µM,-9%
same,growth inhibition,[10]; at 33.0 µM,-9%
same,growth inhibition,[10]; [17],6%
same,growth inhibition,[10]; at 50.0 µM,90.8% (active)
same,growth inhibition,[10]; at 100.0 µM,52%
same,growth inhibition,[11]; at 1.2 µM,-10%
same,growth inhibition,[11]; at 3.7 µM,-11%
same,growth inhibition,[11]; at 11.0 µM,-16%
same,growth inhibition,[11]; at 33.0 µM,-10%
same,growth inhibition,[11]; at 100.0 µM,20%
same,growth inhibition,[12]; at 1.2 µM,-4%
same,growth inhibition,[12]; at 3.7 µM,-3%
same,growth inhibition,[12]; at 11.0 µM,-7%
same,growth inhibition,[12]; at 33.0 µM,-6%
same,growth inhibition,[12]; at 100.0 µM,32%
same,growth inhibition,[13]; at 1.2 µM,-13%
same,growth inhibition,[13]; at 3.7 µM,0%
same,growth inhibition,[13]; at 11.0 µM,-11%
same,growth inhibition,[13]; at 33.0 µM,-11%
same,growth inhibition,[13]; at 100.0 µM,55%
same,growth inhibition,[14]; [16],5%
same,growth inhibition,[14]; [17],46%
same,growth inhibition,[14]; at 50.0 µM,96.8% (active)
same,growth inhibition,[15]; at 1.2 µM,0%
same,growth inhibition,[15]; at 3.7 µM,-4%
same,growth inhibition,[15]; at 11.0 µM,-6%
same,growth inhibition,[15]; at 33.0 µM,0%
same,growth inhibition,[15]; at 100.0 µM,84% (active)
CC(=O)CC(c1ccccc1)c1c(O)c2ccccc2oc1=O (stereo not given),growth inhibition,[1]; at 1.2 µM,5%
same,growth inhibition,[1]; at 3.7 µM,-1%
same,growth inhibition,[1]; at 11.0 µM,-4%
same,growth inhibition,[1]; at 33.0 µM,16%
same,growth inhibition,[1]; at 100.0 µM,75% (active)
same,growth inhibition,[2]; at 1.2 µM,-10%
same,growth inhibition,[2]; at 3.7 µM,-10%
same,growth inhibition,[2]; at 11.0 µM,-12%
same,growth inhibition,[2]; at 33.0 µM,10%
same,growth inhibition,[2]; at 100.0 µM,64%
same,growth inhibition,[3]; at 1.2 µM,15%
same,growth inhibition,[3]; at 3.7 µM,4%
same,growth inhibition,[3]; at 11.0 µM,-3%
same,growth inhibition,[3]; at 33.0 µM,-4%
same,growth inhibition,[3]; at 100.0 µM,-16%
same,growth inhibition,[4]; at 1.2 µM,13%
same,growth inhibition,[4]; at 3.7 µM,4%
same,growth inhibition,[4]; at 11.0 µM,14%
same,growth inhibition,[4]; at 33.0 µM,44%
same,growth inhibition,[4]; at 100.0 µM,83% (active)
same,growth inhibition,[5]; at 1.2 µM,6%
same,growth inhibition,[5]; at 3.7 µM,5%
same,growth inhibition,[5]; [16],70% (active)
same,growth inhibition,[5]; at 11.0 µM,6%
same,growth inhibition,[5]; at 33.0 µM,20%
same,growth inhibition,[5]; [17],95% (active)
same,growth inhibition,[5]; at 50.0 µM,46.8%
same,growth inhibition,[5]; at 100.0 µM,76% (active)
same,growth inhibition,[6]; at 1.2 µM,-9%
same,growth inhibition,[6]; at 3.7 µM,-9%
same,growth inhibition,[6]; [16],61%
same,growth inhibition,[6]; at 11.0 µM,-4%
same,growth inhibition,[6]; at 33.0 µM,12%
same,growth inhibition,[6]; [17],97% (active)
same,growth inhibition,[6]; at 50.0 µM,31.5%
same,growth inhibition,[6]; at 100.0 µM,67%
same,growth inhibition,[7]; at 1.2 µM,-4%
same,growth inhibition,[7]; at 3.7 µM,0%
same,growth inhibition,[7]; at 11.0 µM,-8%
same,growth inhibition,[7]; at 33.0 µM,19%
same,growth inhibition,[7]; at 100.0 µM,68%
same,growth inhibition,[8]; [16],-1%
same,growth inhibition,[8]; [17],89% (active)
same,growth inhibition,[8]; at 50.0 µM,55.4%
same,growth inhibition,[9]; at 1.2 µM,17%
same,growth inhibition,[9]; at 3.7 µM,22%
same,growth inhibition,[9]; at 11.0 µM,6%
same,growth inhibition,[9]; at 33.0 µM,39%
same,growth inhibition,[9]; at 100.0 µM,70% (active)
same,growth inhibition,[10]; at 1.2 µM,11%
same,growth inhibition,[10]; at 3.7 µM,13%
same,growth inhibition,[10]; [16],29%
same,growth inhibition,[10]; at 11.0 µM,14%
same,growth inhibition,[10]; at 33.0 µM,45%
same,growth inhibition,[10]; [17],86% (active)
same,growth inhibition,[10]; at 50.0 µM,62.1%
same,growth inhibition,[10]; at 100.0 µM,79% (active)
same,growth inhibition,[11]; at 1.2 µM,-20%
same,growth inhibition,[11]; at 3.7 µM,-9%
same,growth inhibition,[11]; at 11.0 µM,-13%
same,growth inhibition,[11]; at 33.0 µM,11%
same,growth inhibition,[11]; at 100.0 µM,77% (active)
same,growth inhibition,[12]; at 1.2 µM,-15%
same,growth inhibition,[12]; at 3.7 µM,-3%
same,growth inhibition,[12]; at 11.0 µM,3%
same,growth inhibition,[12]; at 33.0 µM,43%
same,growth inhibition,[12]; at 100.0 µM,85% (active)
same,growth inhibition,[13]; at 1.2 µM,11%
same,growth inhibition,[13]; at 3.7 µM,14%
same,growth inhibition,[13]; at 11.0 µM,7%
same,growth inhibition,[13]; at 33.0 µM,42%
same,growth inhibition,[13]; at 100.0 µM,84% (active)
same,growth inhibition,[14]; [16],32%
same,growth inhibition,[14]; [17],99% (active)
same,growth inhibition,[14]; at 50.0 µM,44.5%
same,growth inhibition,[15]; at 1.2 µM,-12%
same,growth inhibition,[15]; at 3.7 µM,1%
same,growth inhibition,[15]; at 11.0 µM,11%
same,growth inhibition,[15]; at 33.0 µM,27%
same,growth inhibition,[15]; at 100.0 µM,78% (active)
